Bioassay records (PubChem)
BL2 CD40 inh = CD40 pathway inhibition in BL2 cells. 83,000 compounds, 0.94% hits. BL2 NF-kB luciferase reporter, CD40L-induced, 4 h. inhibition, % at 10 µM. AID 1053188;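 active means mean inhibition of at least 50% with a set share of replicates also reaching that level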;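 further: 0% = neutral control wells and 100% = IKK inhibitor VII at 50 µM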
The depositor's hits bear a star; ! = a repeat was not active; [ ] = dose if it differs, or a comment. This is one part of a sample in which hits are shown more often than they occur.

SMILES	BL2 CD40 inh
COc1cccc(Nc2nc(C(N)COCc3ccccc3)cs2)n1 (stereo not given)	6
COc1ccc(C(=O)N2C[C@H]3[C@@H](c4ccccc42)[C@H](CO)N3Cc2ccc3c(c2)OCO3)cc1	2[25 µM]
CCCNC(=O)N1[C@H](C#N)[C@H](c2ccccc2-c2cccc(C)c2)[C@@H]1CO	14[25 µM]
O=C(C1CCCC1)N1[C@@H]2CN(S(=O)(=O)c3ccccc3)c3ccccc3[C@@H]2[C@@H]1CO	9
COc1ccc2sc(N(CCCN(C)C)C(=O)c3ccc(C(=O)c4ccccc4)cc3)nc2c1	9
CC(C)NC(=O)N[C@H]1CC[C@H](CC(=O)NCCCN(C)C)O[C@@H]1CO	3[25 µM]
C=C1C(=O)OC2CC1C(O)CC(C)=CCCC(C)=CC(O)CC2C (stereo not given)	87*
CCCNC(=O)N1CC2(CN(Cc3cccc(F)c3)C2)c2c([nH]c3cc(OC)ccc23)[C@@H]1CO	11[25 µM]
CC1(C)CC(Nc2ccc(Nc3ccccc3)cc2)CC(C)(C)N1	100*
COCC(=O)N1CC(=O)N2[C@H](CO)[C@H](c3ccc(-c4ccncc4)cc3)[C@@H]2C1	1[25 µM]
Cc1nn2c(NCCN(C)C)c3c(nc2c1-c1ccccc1)CCCC3	-78
O=S(=O)(c1cccc2cnccc12)N1CCCNCC1	-6[25 µM]
N#C[C@@H]1[C@@H](c2ccccc2C2=CCCCC2)[C@H](CO)N1S(=O)(=O)c1ccccc1	6[25 µM]
CN(C)C(=O)c1ccc(-c2ccc3c(c2)[C@@H]2[C@@H](CCN2C(=O)C2CC2)[C@H](CO)N3C)cc1	0
Cc1ccc(OC(=O)CCC(=O)Oc2ccc(C)cc2C)c(C)c1	0
CNC[C@@H]1Oc2ccc(NC(C)=O)cc2C(=O)N(C)C[C@H]1C	-2
COc1ccc(N2CCN(C(=O)COc3cccc4ccccc34)CC2)cc1	-6
C[C@H](CO)N1C[C@H](C)[C@H](CN(C)S(=O)(=O)c2ccc(Cl)cc2)OCCCC[C@H](C)Oc2ccc(NC(=O)CCCN(C)C)cc2C1=O	26
CN(C)C(=S)N=c1ssc(=S)n1Cc1ccccc1	44*
CC(=O)Nc1ccc2c(c1)C(=O)N(C)C[C@@H](C)[C@H](CN(C)C)O2	-6
Cc1ccc(NC(=O)N2CCC(c3nc4c(nnn4Cc4cccc(Cl)c4)c(=O)[nH]3)CC2)cc1	42
CCOc1ccccc1NC(=O)c1cccc(NC(=O)c2cccnc2)c1	4
O=C(c1ccccn1)N1C[C@@H]2N[C@H](C1)C2c1ccc(-c2ccccc2F)cc1 (stereo not given in full)	20[25 µM]
C[C@H](CO)N1C[C@H](C)[C@@H](CN(C)Cc2cccc(C(F)(F)F)c2)OCc2ccccc2-c2c(n(C)c3ccccc23)C1=O	73*[25 µM]
CCOC(=O)C1CCN(Cc2ccc(O)c3ncccc23)CC1	103*
SMILES	BL2 CD40 inh
Cc1cccc(S(=O)(=O)N2[C@@H]3CNC[C@H]2C3c2ccc(-c3ccccc3C)cc2)c1 (stereo not given in full)	-5
CCOC(=O)N=S(N)(=O)c1ccccc1 (stereo not given)	4
COc1ccccc1C#Cc1ccc([C@@H]2[C@H]3CN(C(=O)C4CCC4)CCCCN3[C@H]2CO)cc1	6[25 µM]
N#C[C@@H]1[C@H](c2ccc(C#Cc3ccccc3F)cc2)[C@@H](CO)N1C(=O)C1CCCC1	94*
Nc1ccc2nc(N3CCOCC3)sc2c1	-45
O=C(Nc1ccc(-n2cnnn2)cc1)c1cn2ccccc2n1	-55
O=C(OC1CCOC1=O)c1ccccc1C(=O)c1ccc(Cl)c([N+](=O)[O-])c1 (stereo not given)	78*
O=C(C1CCCC1)N1CC(=O)N2[C@@H](CO)[C@H](c3ccc(C#CCc4ccccc4)cc3)[C@@H]2C1	93*
COc1ccc(NC(=O)N(C)C[C@H]2OCc3ccccc3-c3c(n(C)c4ccccc34)C(=O)N([C@@H](C)CO)C[C@H]2C)cc1	-2
O=C(C[C@@H]1C[C@@H]2c3cc(NC(=O)Nc4ccccc4)ccc3O[C@@H]2[C@H](CO)O1)NCCN1CCCCC1	-9[25 µM]
Cc1noc(C)c1S(=O)(=O)Nc1ccc2c(c1)CC(=O)N([C@@H](C)CO)C[C@@H](C)[C@H](CN(C)Cc1ccc(Oc3ccccc3)cc1)O2	4[25 µM]
C[C@H](CO)N1C[C@H](C)[C@H](CN(C)C(=O)Nc2ccc3c(c2)OCO3)OCCCC[C@H](C)Oc2ccc(NS(=O)(=O)c3cccs3)cc2C1=O	3
O=C(Nc1ccccc1)N1C[C@H]2[C@@H](c3ccccc31)[C@H](CO)N2C(=O)c1ccccc1F	-27
CC(C)NC(=O)N(C)C[C@@H]1Oc2ccccc2CC(=O)N(C)C[C@H]1C	18
CC(=O)Nc1nc2nc(-c3ccccc3)cc(-c3ccccc3)n2n1	30*
O=C(Nc1ccccc1)N1C[C@@H]2N[C@H](C1)[C@@H]2c1ccc(/C=C/c2ccccc2)cc1	-12
Cc1ccc(CNC(=O)CCS(=O)(=O)c2ccc(C)cc2)cc1	2
COc1ccccc1CNC(=O)C[C@@H]1C[C@@H]2c3cc(NC(=O)Nc4ccccc4F)ccc3O[C@@H]2[C@H](CO)O1	4[25 µM]
COC(=O)C1CC2=CC(=O)CCC2(C)C23OC2CC2(C)C(CCC24CCC(=O)O4)C13 (stereo not given)	2[25 µM]
CCN1[C@H](C(=O)N(C)C)[C@@H](CO)[C@@H]2Cn3c(ccc(C4=CCCCC4)c3=O)[C@@H]21	-13[25 µM]
O=C(Nc1cccc(Cl)c1)N1[C@@H]2CNC[C@H]1C2c1ccc(/C=C/c2ccccc2)cc1 (stereo not given in full)	7[25 µM]
COc1ccc2[nH]c(O)c(NC(C)=O)c2c1	7
COc1ccc(NC(=O)N2C[C@H]3[C@@H](c4ccccc42)[C@@H](CO)N3C(=O)C2CCCCC2)cc1	-5
Cn1cnc(S(=O)(=O)N2CC[C@@H]3[C@H]2c2cc(-c4ccccc4F)ccc2N[C@@H]3CO)c1	-57[25 µM]
Cc1ccccc1S(=O)(=O)N1C[C@@H]2N[C@H](C1)C2c1ccc(-c2cccc(C#N)c2)cc1 (stereo not given in full)	54*![25 µM]
COCC#Cc1ccc([C@H]2[C@H]3CN(C(=O)C4CCCC4)CC(=O)N3[C@H]2CO)cc1	-3
CCc1cnc(N2[C@H](C#N)[C@H](c3ccc(C#Cc4ccccc4F)cc3)[C@@H]2CO)s1	7[25 µM]
c1ccc2c(-c3nc4ccccc4[nH]3)cccc2c1	-2
Cc1noc(C)c1NC(=O)Nc1ccc2c(c1)CC(=O)N([C@H](C)CO)C[C@H](C)[C@@H](CN(C)S(=O)(=O)c1cccs1)O2	0[25 µM]
